According to PubChem BioAssay:
Calls of active or inactive are those of the source.

Key:
[1] = optical density shifts of acrAB sulA E. coli – strain DRC41, OD650, 48 h, E. coli filamentation inducer project, primary screen (AID 1152); settings: higher = more signal, called active from +8 up or from −8 down;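 further: E. coli MC1000 strain DRC41 lacking acrAB efflux pump and sulA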
[2] = probe aLefty1 binding on compound microarray – biochemical, small-molecule microarray, 635/667 nm fluorescence, primary screen (AID 1153); settings: higher = more signal;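 further: score merges spot fluorescence with signal-to-noise ratio from the scanned slide images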
[3] = plasmodial surface anion channel blockers, osmotic lysis – cell-based, P. falciparum Indochina, OD700, 1 h, primary screen (AID 1154); settings: P. falciparum Indochina infected RBC osmotic lysis, higher = more signal, called active from +8 up or from −8 down
[4] = plasmodial surface anion channel blockers, osmotic lysis – cell-based, P. falciparum Indochina, OD700, 2 h, primary screen (AID 1155);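 further: lysis reports solute entry through the parasite surface anion channel PSAC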; settings: P. falciparum Indochina infected erythrocytes, higher = more signal, called active from +8 up or from −8 down
[5] = changes in parasitized red cell lysis, either direction – P. falciparum Indochina, OD700, 3 h, PSAC antagonist project, primary screen (AID 1156); settings: P. falciparum-infected erythrocytes, osmotic lysis, higher = more signal, called active from +8 up or from −8 down
[6] = plasmodial surface anion channel blockers, osmotic lysis – cell-based, P. falciparum Indochina, OD700, 18 h, primary screen (AID 1157); settings: P. falciparum Indochina infected erythrocytes, osmotic lysis OD700, 18 h; higher = more signal, called active from +8 up or from −8 down
[7] = S6 kinase pathway phospho-S6 level changes – cell-based, A549, cytoblot, luminescence, serum-stimulated, primary screen (AID 1158); settings: 5 h, higher = more signal;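 further: serum-stimulated A549 lung adenocarcinoma cells; signal is phosphorylated S6 detected by cytoblot immunostaining with HRP secondary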
[8] = biological target: NADPH oxidase 2 (Homo sapiens) (UniProt P04839); experiment: compounds shifting NOX2 Amplex Red fluorescence – cell-based, HEK293-NOX2, PMA-stimulated, NOX inhibitor project, primary screen (AID 1159); settings: 45 min, higher = more signal, called active from +8 up or from −8 down; further: test concentration not given here
[9] = biological target: NADPH oxidase 4 (Homo sapiens) (UniProt Q9NPH5); experiment: compounds shifting NOX4 Amplex Red fluorescence – cell-based, HEK293-NOX4, tetracycline-induced, NOX inhibitor project, primary screen (AID 1160); settings: HEK293-NOX4, Amplex Red H2O2 fluorescence, 45 min; higher = more signal, called active from +8 up or from −8 down
[10] = biological target: NADPH oxidase 5 (Homo sapiens) (UniProt Q96PH1); experiment: compounds shifting NOX5 Amplex Red fluorescence – cell-based, HEK293-NOX5, NOX inhibitor project, primary screen (AID 1161); settings: HEK293-NOX5, ionomycin, 45 min, higher = more signal
[11] = compound effects on lung adenocarcinoma cell viability – A549, calcein-AM fluorescence, 48 h, basal, profiling panel (AID 1162); settings: higher = more signal; further: test concentration not given here
[12] = compound effects on differentiated 3T3-L1 adipocyte viability – cell-based, 3T3-L1 adipocytes, calcein-AM fluorescence, 48 h, basal, profiling panel (AID 1163); settings: 3T3-L1 adipocytes viability, higher = more signal; further: test concentration not given here
[13] = compound effects on hepatocellular carcinoma cell viability – HepG2, calcein-AM fluorescence, 48 h, basal, profiling panel (AID 1164); settings: higher = more signal; further: test concentration not given here
[14] = compound effects on multiple myeloma cell viability – MM1S, calcein-AM fluorescence, 48 h, basal, profiling panel (AID 1165); settings: higher = more signal;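 further: viability of MM1S multiple myeloma cells under basal unstimulated conditions; test concentration not given here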
[15] = calcein-AM signal in unstimulated myeloma cells – cell-based, calcein-AM fluorescence, 48 h, PK04 Diversity Set, profiling panel (AID 1166); settings: RPMI8226 myeloma viability, higher = more signal;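 further: cells grown under basal conditions without added stimulus; test concentration not given here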
[16] = JC-1 mitochondrial signal, unstimulated HepG2 cells – cell-based, JC-1 fluorescence, 24 h, 100 nL compound, profiling panel (AID 1167); settings: HepG2 mitochondrial potential, higher = more signal; further: test concentration not given here
[17] = JC-1 mitochondrial signal, unstimulated adipocytes – cell-based, JC-1 fluorescence, 3T3-L1 adipocytes, 24 h, 100 nL compound, profiling panel (AID 1168); settings: JC-1 mitochondrial fluorescence, higher = more signal, called active from +8 up or from −8 down; further: test concentration not given here
[18] = JC-1 mitochondrial signal, unstimulated myeloma cells – cell-based, JC-1 fluorescence, RPMI8226, 24 h, 100 nL compound, profiling panel (AID 1169); settings: JC-1 mitochondrial potential fluorescence, higher = more signal; further: test concentration not given here
[19] = JC-1 mitochondrial signal, unstimulated MM1S myeloma – cell-based, JC-1 fluorescence, 24 h, 100 nL compound, profiling panel (AID 1170); settings: MM1S mitochondrial potential, higher = more signal; further: test concentration not given here
[20] = resazurin metabolic signal in A549 cells – cell-based, resazurin fluorescence, 24 h, PK04 Diversity Set, profiling panel (AID 1171); settings: A549 viability, higher = more signal, called active from +8 up or from −8 down; further: test concentration not given here

Chain of NADPH oxidase 2 (Homo sapiens) (P04839 whole entry, looked up): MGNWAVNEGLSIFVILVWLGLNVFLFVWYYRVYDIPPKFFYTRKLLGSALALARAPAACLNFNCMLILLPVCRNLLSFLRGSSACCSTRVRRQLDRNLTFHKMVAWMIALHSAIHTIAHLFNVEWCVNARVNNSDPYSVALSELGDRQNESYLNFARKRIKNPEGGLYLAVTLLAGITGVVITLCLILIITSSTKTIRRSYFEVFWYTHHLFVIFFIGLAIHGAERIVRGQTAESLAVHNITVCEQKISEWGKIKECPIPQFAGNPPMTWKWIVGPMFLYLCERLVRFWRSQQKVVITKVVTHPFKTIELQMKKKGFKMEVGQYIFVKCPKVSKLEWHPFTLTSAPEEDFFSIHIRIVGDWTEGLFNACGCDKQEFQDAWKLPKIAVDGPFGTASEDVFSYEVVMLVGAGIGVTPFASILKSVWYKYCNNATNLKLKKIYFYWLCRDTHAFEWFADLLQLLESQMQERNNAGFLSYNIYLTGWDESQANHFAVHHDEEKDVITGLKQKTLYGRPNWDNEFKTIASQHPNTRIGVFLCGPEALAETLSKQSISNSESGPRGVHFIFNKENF
Chain of NADPH oxidase 4 (Homo sapiens) (Q9NPH5 whole entry, looked up): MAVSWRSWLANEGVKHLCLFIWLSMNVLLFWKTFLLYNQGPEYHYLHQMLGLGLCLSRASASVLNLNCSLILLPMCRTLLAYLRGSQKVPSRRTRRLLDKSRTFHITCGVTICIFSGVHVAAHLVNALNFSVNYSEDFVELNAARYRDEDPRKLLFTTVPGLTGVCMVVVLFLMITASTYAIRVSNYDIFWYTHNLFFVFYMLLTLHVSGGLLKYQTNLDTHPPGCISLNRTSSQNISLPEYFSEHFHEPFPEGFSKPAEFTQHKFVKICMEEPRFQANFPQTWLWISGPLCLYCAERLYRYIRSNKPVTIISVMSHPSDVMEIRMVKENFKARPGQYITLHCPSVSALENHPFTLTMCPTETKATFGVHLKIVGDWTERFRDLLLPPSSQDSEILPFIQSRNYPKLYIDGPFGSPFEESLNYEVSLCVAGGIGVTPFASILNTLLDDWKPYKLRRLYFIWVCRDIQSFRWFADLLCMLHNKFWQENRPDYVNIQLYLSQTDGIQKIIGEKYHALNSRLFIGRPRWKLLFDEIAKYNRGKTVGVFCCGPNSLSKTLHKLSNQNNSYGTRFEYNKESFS
Chain of NADPH oxidase 5 (Homo sapiens) (Q96PH1 whole entry, looked up): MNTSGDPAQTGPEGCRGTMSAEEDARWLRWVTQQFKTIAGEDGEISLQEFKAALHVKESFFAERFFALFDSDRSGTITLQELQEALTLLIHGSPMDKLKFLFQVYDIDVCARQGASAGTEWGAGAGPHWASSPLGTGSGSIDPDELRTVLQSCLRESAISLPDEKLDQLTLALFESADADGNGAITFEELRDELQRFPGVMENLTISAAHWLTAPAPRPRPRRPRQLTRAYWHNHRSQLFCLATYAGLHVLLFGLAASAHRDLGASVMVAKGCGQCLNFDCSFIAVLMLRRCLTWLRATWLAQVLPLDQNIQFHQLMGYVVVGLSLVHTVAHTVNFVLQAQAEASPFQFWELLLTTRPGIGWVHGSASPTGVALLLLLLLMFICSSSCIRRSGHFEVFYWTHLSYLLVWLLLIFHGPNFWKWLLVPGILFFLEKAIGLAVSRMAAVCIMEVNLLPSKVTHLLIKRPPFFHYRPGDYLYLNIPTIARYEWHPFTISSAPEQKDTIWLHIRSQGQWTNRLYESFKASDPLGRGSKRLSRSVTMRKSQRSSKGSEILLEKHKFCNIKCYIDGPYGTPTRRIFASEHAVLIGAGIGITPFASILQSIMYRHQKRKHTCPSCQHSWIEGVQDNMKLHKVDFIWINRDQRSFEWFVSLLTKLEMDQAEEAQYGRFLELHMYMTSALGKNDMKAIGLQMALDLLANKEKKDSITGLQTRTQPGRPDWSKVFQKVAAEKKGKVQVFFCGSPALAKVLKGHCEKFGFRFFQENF

SMILES	z-score [1]	composite z-score [2]	z-score [3]	z-score [4]	z-score [5]	z-score [6]	z-score [7]	z-score [8]	z-score [9]	z-score [10]	z-score [11]	z-score [12]	z-score [13]	z-score [14]	z-score [15]	z-score [16]	z-score [17]	z-score [18]	z-score [19]	z-score [20]
C=CCN1C(=O)[C@]2(O[C@H](CCn3cc([C@H](O)c4ccccc4)nn3)[C@@H]([Si](C)(C)c3ccc(OC)cc3)[C@@H]2C)c2cc(N3C(=O)c4cccc5cccc3c45)ccc21	0.443 (inactive)	-0.101	5.26 (inactive)	1.59 (inactive)	1.97 (inactive)	0.889 (inactive)	0.435	1.06 (inactive)	1.11 (inactive)	0.797	-0.133	-0.363	-3.33	-1.4	-4.46	2.24	1.19 (inactive)	-1.02	-1.33	-1.7 (inactive)
C=CCOC(=O)[C@H]1[C@@H]2C(=O)O[C@@H](c3ccccc3)[C@@H](c3ccccc3)N2[C@@H](c2ccc(OCCOC(=O)[C@@H]3C[C@@H]4C(=O)N[C@@H](CC(C)C)C(=O)N4[C@@H]3c3ccc(O)cc3)cc2)[C@]12C(=O)Nc1ccc(I)cc12	0.833 (inactive)	0.106	2.77 (inactive)	1.33 (inactive)	2.31 (inactive)	-1.46 (inactive)	1.09	0.894 (inactive)	0.499 (inactive)	1.4	0.13	0.283	1.55	0.345	-0.207	-1.78	1 (inactive)	-0.438	-0.961	-0.629 (inactive)
CO[C@H]1O[C@H](CO)[C@@H](OC(=O)Nc2ccc(C(F)(F)F)cc2)[C@H](OC(=O)Nc2ccccc2-c2ccccc2)[C@H]1OC(=O)Nc1ccccc1-c1ccccc1	-1.16 (inactive)	0.398	3.1 (inactive)	1.18 (inactive)	-2.21 (inactive)	1.16 (inactive)	-0.413	-3.25 (inactive)	-1.07 (inactive)	-0.439	-4.38	0.158	-5.26	-3.52	-3.98	0.235	0.0902 (inactive)	-0.867	-1.76	-6.26 (inactive)
C=C(COC)/C(=C/C[C@@H](OC(C)=O)c1ccccc1OCCO)c1cc(C(=O)OC)ccc1OC	0.0999 (inactive)	0.0945	17.2 (active)	2.52 (inactive)	1.68 (inactive)	1.04 (inactive)	-0.0651	0.857 (inactive)	-0.16 (inactive)	-1.46	1.2	-2.49	0.5	-3.3	-0.866	0.751	0.00709 (inactive)	-0.338	-0.875	0.368 (inactive)
C=C(COC)C(=O)CC[C@@H](OC(C)=O)c1ccc(OCCO)cc1	-0.297 (inactive)	-0.007	2.52 (inactive)	0.27 (inactive)	0.133 (inactive)	0.0871 (inactive)	0.239	-0.352 (inactive)	-0.885 (inactive)	-0.112	0.453	0.327	-0.446	-3.18	-0.311	-1.28	-0.979 (inactive)	-0.652	-0.655	-0.412 (inactive)
CCCC=C(CCC)[C@@H](NS(=O)(=O)c1ccc(Cl)cc1)c1ccccc1	-2.04 (inactive)	0.345	1.02 (inactive)	0.1 (inactive)	1.16 (inactive)	0.814 (inactive)	0.717	-1.64 (inactive)	-3.24 (inactive)	1.59	-1.61	-0.224	-1.42	-1.18	-3.77	-3.69	0.0744 (inactive)	-0.372	-0.676	2.17 (inactive)
COc1cc(OC)c(C(O)C2C=CC3C(=O)N(c4ccccc4)C(=O)C3N2Nc2ccccc2F)cc1Br (stereo not given)	-1.76 (inactive)	0.692	7.23 (inactive)	2.36 (inactive)	0.449 (inactive)	1.54 (inactive)	-0.822	-1.32 (inactive)	-4.43 (inactive)	-2.21	-1.06	-1.41	0.302	-0.303	-0.308	-2.04	-1.17 (inactive)	0.26	-0.645	-0.568 (inactive)
